# Measured values from the supplement of paper PMC7858590.
# Tested on: human monocyte-derived macrophages (polarized)
# Assay: cell shape (eccentricity) Z-score vs DMSO control; higher = more elongated, M2-like morphology
# Details: 5 µM; 24 h; macrophage state: M1-polarized (IFNg + TNFa), cytokines present during treatment
# Description: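 Primary-screen hits were rescreened on polarized hMDMs with the differentiating cytokines (IL-4 + IL-13 or IFNg + TNFa) kept in the medium during treatment with compound at 5 uM for 24 h. The eccentricity Z-score vs DMSO wells is averaged over experiments.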
row,SMILES,cell shape (Z-score)
1,COc1cccc2c1C(=O)c1c(O)c3c(c(O)c1C2=O)C[C@@](O)(C(C)=O)C[C@@H]3O[C@H]1C[C@H](N)[C@H](O)[C@H](C)O1,8.83
2,CS(=O)(=O)c1cccc(CNc2nc(Nc3ccc4c(c3)CCC(=O)N4)ncc2C(F)(F)F)c1,-3.99
3,O=S(=O)(c1cccc2cnccc12)N1CCNCC1,3.08
4,Oc1cccc(-c2nc(N3CCOCC3)c3oc4ncccc4c3n2)c1,-3.07
5,COc1cccc(NC(=O)/C=C/c2ccc(Cl)cc2)c1,4.58
6,CN(C)CC[C@H](CSc1ccccc1)Nc1ccc(S(=O)(=O)NC(=O)c2ccc(N3CCN(Cc4ccccc4-c4ccc(Cl)cc4)CC3)cc2)cc1[N+](=O)[O-],0.862
7,Cc1onc(-c2ccccc2)c1-c1ccc(S(N)(=O)=O)cc1,7.67
8,COc1cc2nccc(Oc3ccc(NC(=O)Nc4cc(C)on4)c(Cl)c3)c2cc1OC,7.92
9,CCn1c(=O)c2c(nc(/C=C/c3ccc(OC)c(OC)c3)n2C)n(CC)c1=O,3.19
10,CC[C@]1(O)C[C@@H]2CN(CCc3c([nH]c4ccccc34)[C@@](C(=O)OC)(c3cc4c(cc3OC)N(C)[C@H]3[C@@](O)(C(=O)OC)[C@H](OC(C)=O)[C@]5(CC)C=CCN6CC[C@]43[C@@H]65)C2)C1,6.51
11,COc1ccc2oc(-c3ccccc3OC)cc(=O)c2c1,0.285
12,CC(C(=O)Nc1cccc(/N=C/c2c(O)ccc3ccccc23)c1)c1ccccc1 (stereo not given),3.72
13,C[C@H]1[C@H](NC(=O)/C(=N\OC(C)(C)C(=O)O)c2csc(N)n2)C(=O)N1S(=O)(=O)O,0.443
14,CN1CCN(c2nc(C3=C(c4c[nH]c5ccccc45)C(=O)NC3=O)c3ccccc3n2)CC1,-0.285
15,NC(=O)Nc1cc(-c2cccc(F)c2)sc1C(=O)N[C@H]1CCCNC1,7.81
16,Clc1ccc(C2(c3ccc(-c4cn[nH]c4)cc3)CCNCC2)cc1,24.9
17,N#Cc1ccc(COC[C@H]2O[C@@H](n3c(NCc4ccc(Cl)c(Cl)c4)nc4c(N)ncnc43)[C@H](O)[C@@H]2O)cc1,-3.47
18,OC[C@H](Cc1ccccc1)Nc1nc(Oc2ccc3c(c2)CCC3)nc2c1ncn2Cc1ccc(-c2ccccc2)cc1,7.52
19,CC(C)C[C@@H](C=O)NC(=O)[C@H](CC(C)C)NC(=O)[C@H](CC(C)C)NC(=O)OCc1ccccc1,4.21
20,CCCCCCCCCCC(C)(C)C(=O)Nc1c(OC)cc(OC)cc1OC,-3.18
21,Cc1c(C(=O)Nc2ccc(N3C[C@@H](C)O[C@@H](C)C3)nc2)cccc1-c1ccc(OC(F)(F)F)cc1,8.76

# Same assay, conditions: 5 µM; 24 h; macrophage state: M2-polarized (IL-4 + IL-13), cytokines present during treatment
row,SMILES,cell shape (Z-score)
1,CC(CCCCC(=O)Nc1ccc(C(F)(F)F)cc1)NCCc1cnc[nH]1 (stereo not given),-6.34
2,CNCCC(Oc1ccc(C(F)(F)F)cc1)c1ccccc1 (stereo not given),7.81
3,CN1[C@@H](CC(=O)c2ccccc2)CCC[C@H]1C[C@H](O)c1ccccc1,4.11
4,Cc1nc(Nc2n[nH]c3c2CN(C(=O)N[C@H](CN(C)C)c2ccccc2)C3(C)C)c2sccc2n1,-7.51
5,CCCS(=O)(=O)Nc1ccc(F)c(C(=O)c2c[nH]c3ncc(-c4ccc(Cl)cc4)cc23)c1F [Vemurafenib],-1.16
6,CN1c2ccccc2C(=O)N2CCc3c([nH]c4ccccc34)[C@@H]21,-7.76
7,CC(=O)Oc1cc2c(c(C)c1OC(C)=O)CC=C1[C@@]2(C)CC[C@@]2(C)C3C[C@](C)(C(=O)O)CC[C@]3(C)CC[C@]12C (stereo not given in full),-0.297
8,O=C(Nc1nc2ccc(NC(=O)C34CC5CC(CC(C5)C3)C4)cc2s1)c1ccccc1,-6.86
9,Cc1cc(NS(=O)(=O)c2ccc(N)cc2)no1,-9.54
10,COC(=O)Nc1nc2ccc(C(=O)C3CC3)cc2[nH]1,-16.3
11,COC(=O)C[C@@H]1C(C(=O)O)=CO[C@@H](O[C@@H]2O[C@H](CO)[C@@H](O)[C@H](O)[C@H]2O)/C1=C\COC(=O)/C=C/c1ccccc1,-7.78
12,COc1ccc(S(=O)(=O)N(C(C)=O)c2ccccc2/C=C/c2cc[n+]([O-])cc2)cc1,-2.29
13,O=C(Nc1ccc([N+](=O)[O-])cc1O)Nc1ccccc1Br,-12.2
14,CC(C)c1ccc(Cn2ccc3c4c(N)nc(NC5CC5)nc4ccc32)cc1,-11
